Compounds with a hit are over-represented: about 1.4% of the library has one in this group of screens.
RAD52 inh: RAD52 DNA annealing inhibitors, primary screen, biochemical, FRET, single point, set 2 | DNA repair protein RAD52 homolog (Homo sapiens), P43351 | recombinant RAD52 DNA annealing, FRET fluorescence | inhibition, % at 18.7 µM | actives 0.46% (n = 360,000) | AID 651710, 2012;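 active means every replicate showing at least 50% inhibition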
MLL AF4-AF9 inh: inhibitors of AF4 peptide binding to AF9, primary screen, biochemical, AlphaScreen, biotin-AF4 peptide, FLAG-AF9, single point; Protein AF-9 (Homo sapiens), P42568; inhibition, % at 10 µM; actives 0.47% (n = 350,000); AID 651704, 2012;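 active means every replicate reaching a set inhibition limit, whatever the replicate mean, cut at about 25% in these data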
PGC1a acetyl inh: inhibitors of PGC1a acetylation signal, primary screen, cell-based, U2OS, AlphaScreen, inhibitor mode | AlphaScreen anti-acetyl-lysine; with virally co-expressed GCN5 acetyltransferase | actives 0.17% (n = 350,000) | inhibition, % at 15.6 µM;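 active means every replicate shows inhibition of at least 40%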
RAD54 branch: inhibitors of human RAD54 branch migration, primary screen, biochemical, fluorescence, single point. DNA repair and recombination protein RAD54-like (Homo sapiens), Q92698. RAD54 Holliday junction branch migration, FAM/BHQ fluorescence. inhibition, % at 10.4 µM. actives 0.14% (n = 360,000). AID 602329, 2012;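 active means mean normalized replicate activity at least 40 and at least half of replicates scoring 40 or more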;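 further: inhibitors cause a drop in the FAM fluorescence signal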
ERAP1 HTS inh: human ERAP1 aminopeptidase inhibitors, primary screen, biochemical, single point, plate reader; Endoplasmic reticulum aminopeptidase 1 (Homo sapiens), Q9NZ08; recombinant ERAP1, Leu-AMC fluorescence, 60 min; inhibition, % at 10.7 µM; actives 0.15% (n = 340,000);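 active means mean replicate inhibition of at least 30%, or all replicates individually reaching that 30% level; inactive means mean below 30% and not every replicate reaching it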
GSIS activator: GLuc luminescence reporter in INS-1E cells, primary screen for activators of glucose-dependent secretion of insulin; INS-1E GLuc reporter insulin secretion, 2-3 h; activation, % at 16.6 µM; actives 0.61% (n = 370,000); AID 743287, 2014;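 active means lowest replicate activation of at least 40%, so every replicate reaches that level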
DNA binder FP: DNA-binding compounds via dye displacement, dose response, artefact control for RAD52 inhibitor project, biochemical, fluorescence polarization, cherry-pick; shares compounds with RAD52 inh; Salmon sperm DNA/acridine orange FP displacement; AC50, µM; actives 8% (n = 1,000);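 active means fitted half-maximal concentration for signal loss at or below twice the highest dose tested, in every separate run, actives reach about 64 µM in these data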
A number is an active result.

How did CC[n+]1c(/C=C2/C=C(C)CC(C)C2)sc2ccccc21 (stereo not drawn) do in these assays?
RAD52 inh: inactive; MLL AF4-AF9 inh: inactive; ERAP1 HTS inh: inactive; GSIS activator: inactive

Results for CN1CCN(c2nc3cc(C(F)(F)F)ccc3n3cccc23)CC1 ?
RAD52 inh: 67; MLL AF4-AF9 inh: inactive; RAD54 branch: inactive; ERAP1 HTS inh: inactive; DNA binder FP: inactive

What do the screens show for `NCCCC[C@H]1CN=C(N)N1CCC12CC3CC(CC(C3)C1)C2`?
RAD52 inh: 57; MLL AF4-AF9 inh: inactive; RAD54 branch: inactive; GSIS activator: inactive; DNA binder FP: inactive

How did NCC[C@@H]1CC[C@@H](NC(=O)CCN2CCCCC2)[C@H](CO)O1 do in these assays?
RAD52 inh: inactive; MLL AF4-AF9 inh: inactive; PGC1a acetyl inh: inactive; RAD54 branch: inactive; ERAP1 HTS inh: inactive; GSIS activator: inactive

What do the screens show for `CN1C(=O)c2cc(NC(=O)C3CC3)ccc2OC[C@H]2O[C@H](CC(=O)O)CC[C@@H]21`?
MLL AF4-AF9 inh: inactive; PGC1a acetyl inh: inactive; ERAP1 HTS inh: inactive; GSIS activator: inactive

What do the screens show for `N#CCCN1CCN(Cn2c3ccccc3c3ccccc32)CC1`?
PGC1a acetyl inh: inactive; RAD54 branch: inactive

What do the screens show for `CCC(=O)NC[C@@H]1N[C@@H](CO)[C@H]1c1ccc(-c2cccc(C#N)c2)cc1`?
RAD52 inh: inactive; MLL AF4-AF9 inh: inactive; PGC1a acetyl inh: inactive; RAD54 branch: inactive; ERAP1 HTS inh: inactive; GSIS activator: inactive

Results for C[C@H](CO)N1C[C@H](C)[C@@H](CN(C)S(=O)(=O)c2cccs2)Oc2c(NC(=O)CCCN(C)C)cccc2C1=O ?
GSIS activator: inactive

How did C[C@@H]1CN([C@@H](C)CO)C(=O)c2c(c3ccccc3n2C)-c2ccccc2CO[C@H]1CN(C)C(=O)Nc1cccc(C(F)(F)F)c1 do in these assays?
GSIS activator: inactive

What do the screens show for `CCN(Cc1ccncc1)Cc1ccc(OC)cc1OC`?
RAD52 inh: 99; MLL AF4-AF9 inh: inactive; PGC1a acetyl inh: inactive; RAD54 branch: inactive; ERAP1 HTS inh: inactive; GSIS activator: inactive; DNA binder FP: inactive

How did COc1ccc(-c2cnc3c(c2)C(=O)N([C@@H](C)CO)C[C@@H](C)[C@@H](CN(C)S(=O)(=O)c2ccc(OC)cc2)O3)cc1 do in these assays?
PGC1a acetyl inh: inactive; GSIS activator: inactive

How did Cc1cc(N2CCN(C)CC2)nc2ccc(NC(=S)N3CCN(c4ccccn4)CC3)cc12 do in these assays?
RAD52 inh: 71; MLL AF4-AF9 inh: inactive; PGC1a acetyl inh: inactive; ERAP1 HTS inh: inactive; GSIS activator: inactive; DNA binder FP: inactive

What do the screens show for `CCOC(=O)CCc1c(C)nc(SCc2ccc(C(=O)O)cc2)c(C#N)c1C`?
RAD52 inh: 96; MLL AF4-AF9 inh: inactive; RAD54 branch: inactive; ERAP1 HTS inh: inactive; GSIS activator: inactive; DNA binder FP: inactive

Results for CC(=O)N1[C@@H]2c3ccc(-c4cccc(F)c4)c(=O)n3C[C@@H]2[C@@H](CO)[C@@H]1C(=O)NCCCN(C)C ?
RAD52 inh: inactive; MLL AF4-AF9 inh: inactive; RAD54 branch: inactive; ERAP1 HTS inh: inactive; GSIS activator: inactive

What do the screens show for `CCN1CCN(Cc2ccc(NC(=O)c3cccc(-c4ccc5nc(NC(=O)C6CC6)sc5n4)c3)cc2C(F)(F)F)CC1`?
RAD52 inh: 67; MLL AF4-AF9 inh: inactive; GSIS activator: 143; DNA binder FP: inactive
